Measured values from PubChem BioAssay (NCATS).
Results filed as inconclusive are left out. The source made the active and inactive calls. Unless noted, the call rests on the fitted dose curve; in most records, active means well fitted cell-killing curve with a large enough effect; inconclusive means small, poorly fitted or top-dose-only effect; inactive means flat fitted curve, though single readings scatter.

What was measured:
[1] = Cell Viability - LYMP2-025 (AID 976);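 further: series mostly up to about 92 µM; plate controls were DMSO only for no effect and tetraoctylammonium bromide control for full effect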
Procedure, shortened: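 Cytotoxicity read as loss of intracellular ATP (luciferase luminescence) after 24 h compound treatment at 37 C. Uses LYMP2-025 lymphoblastoid cells in 1536-well format; Hill-equation modelling gives AC50; tetraoctylammonium bromide as positive control.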

[2] = Cell Viability - LYMP2-002 (AID 977);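 further: series mostly up to about 92 µM; plate controls were DMSO only for no effect and 92 µM tetraoctylammonium bromide for full effect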
Procedure, shortened: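 Human lymphoblastoid cells (2500/well) in complete medium were preincubated 5 hr at 37 C, then exposed to compounds for 24 hr at 37 C. Intracellular ATP was read by CellTiter-Glo luminescence; AC50 came from Hill-equation concentration-response fits.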

[3] = Cell Viability - LYMP2-006 (AID 978); further: series mostly up to about 92 µM; on the % scale 0 is the no-effect control and ±100 the full control effect; nearly all actives have a fitted effect of over 60% in size
Procedure, shortened: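 In this cytotoxicity screen, the human lymphoblastoid line grew in complete medium with test compounds for 24 hr at 37 C. Cellular ATP served as the viability signal.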

[4] = Cell Viability - LYMP2-007 (AID 979);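 further: cells exposed to compound for 24 h before reading; 0% = DMSO only and the negative end = 92 µM tetraoctylammonium bromide; nearly all actives have a fitted effect of over 60% in size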
Procedure, shortened: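 AC50 values come from Hill-equation fits of luminescent intracellular ATP (CellTiter-Glo, 30 min, room temperature) following 24 h compound exposure at 37 C. Cells: LYMP2-007 lymphoblastoid line, 2500 per well, in complete culture medium.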

[5] = Cell Viability - LYMP2-008 (AID 980); further: on the % scale 0 is the no-effect control and ±100 the full control effect; nearly all actives have a fitted effect of over 60% in size
Procedure, shortened: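 Cytotoxicity determined from ATP-dependent luciferase luminescence (CellTiter-Glo) following 24 h compound exposure of human lymphoblastoid LYMP2-008 cells at 37 C. Concentration-response data fitted to the Hill equation to give AC50.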

[6] = Cell Viability - LYMP2-010 (AID 981); further: on the % scale 0 is the no-effect control and ±100 the full control effect; nearly all actives have a fitted effect of over 55% in size
Procedure, shortened: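 CellTiter-Glo ATP luminescence measured cytotoxicity after 24 h compound exposure at 37 C. LYMP2-010 cells were seeded at 2500/well, with tetraoctylammonium bromide as control; concentration-response curves gave AC50 values by the Hill equation.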

[7] = Cell Viability - LYMP2-014 (AID 983);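 further: series mostly up to about 92 µM; plate controls were DMSO only for no effect and 92 µM tetraoctylammonium bromide for full effect; nearly all actives have a fitted effect of over 50% in size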
Procedure, shortened: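 Intracellular ATP loss, read by luciferase luminescence, measures acute cytotoxicity after 24 h compound exposure of lymphoblastoid LYMP2-014 cells (2500/well, 37 C). Concentration-response data fitted to the Hill equation for AC50.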

[8] = Cell Viability - LYMP2-018 (AID 985);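 further: plate controls were DMSO only for no effect and tetraoctylammonium bromide at 92 µM for full effect; nearly all actives have a fitted effect of over 50% in size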
Procedure, shortened: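 Viability read as CellTiter-Glo luminescence (cellular ATP) after 24 hr compound exposure at 37 C of 2500 LYMP2-018 lymphoblastoid cells/well, pre-plated 5 hr. Hill-equation modelling gave AC50.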

[9] = Cell Viability - LYMP2-020 (AID 986);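 further: series mostly up to about 92 µM; plate controls were DMSO only for no effect and tetraoctylammonium bromide at 92 µM for full effect; nearly all actives have a fitted effect of over 55% in size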
Procedure, shortened: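 Cytotoxicity in qHTS format: luminescent ATP readout from CellTiter-Glo after 24 h compound exposure at 37 C in complete medium. LYMP2-020 lymphoblastoid cells were seeded at 2500/well; concentration-response data fitted to the Hill equation for AC50.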

[10] = Cell Viability - LYMP2-022 (AID 987);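 further: 0% = DMSO alone and full effect = tetraoctylammonium bromide at 92 µM; nearly all actives have a fitted effect of over 55% in size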
Procedure, shortened: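 Cytotoxicity read as decreased cellular ATP (CellTiter-Glo luminescence, 30 min room temperature) after 24 hours compound exposure of 2500 lymphoblastoid LYMP2-022 cells/well at 37 C. Concentration-response data fitted with standard Hill equation for AC50.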

[11] = Cell Viability - LYMP2-024 (AID 988);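 further: plate controls were DMSO only for no effect and 92 µM tetraoctylammonium bromide for full effect; nearly all actives have a fitted effect of over 60% in size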
Procedure, shortened: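 Cytotoxicity was taken as a decrease in ATP (CellTiter-Glo luminescence) after 24 hr compound exposure at 37 C of LYMP2-024 lymphoblastoid cells, 2500 cells/well. Concentration-response data were fitted to the Hill equation to give AC50.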

[12] = Cell Viability - LYMP2-026 (AID 989); further: on the % scale 0 is the no-effect control and ±100 the full control effect; nearly all actives have a fitted effect of over 50% in size
Procedure, shortened: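 Cytotoxicity read as ATP-dependent luminescence (CellTiter-Glo, 30 min room temperature) after 24 h compound treatment at 37 C. LYMP2-026 lymphoblastoid line seeded at 2500 cells/well; AC50 derived by standard Hill equation.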

[13] = Cell Viability - LYMP1-002 - Assay at 24 hr (AID 993); further: on the % scale 0 is the no-effect control and ±100 the full control effect
Procedure, shortened: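 qHTS cytotoxicity at 24 h: CellTiter-Glo ATP luminescence in lymphoblastoid line LYMP1-002 incubated with compound at 37 °C. Concentration-response modeled with the Hill equation for AC50; tetraoctylammonium bromide served as positive control.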

[14] = Cell Viability - LYMP1-002 - Assay at 40 hr (AID 994)
Procedure, shortened: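 Cytotoxicity was read as loss of cellular ATP (CellTiter-Glo luminescence) after 40 hr compound exposure at 37 C of 2500 LYMP1-002 lymphoblastoid cells per well. Concentration-response data were fitted with the standard Hill equation to give AC50.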

[15] = qHTS Assay for Identification of Small Molecule Inducers of Hypoxia Response (AID 2120; active means well fitted curve in the direction sought with a large enough effect in the signal ratio, with a control signal flat, not every such curve was filed as active; the % refers to the signal ratio; further: 0% is about no effect)
Procedure, shortened: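 Reporter induction read as the CCF4 blue/green (460nm/530nm) emission ratio after 2.5 h dye loading at room temperature. ME-180 HRE-beta-lactamase cells received titrated compounds for 17 h at 37 degrees Celsius; AC50 values derived.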

[16] = target: Estrogen receptor (Homo sapiens) (UniProt P03372); assay: qHTS assay for small molecule antagonists of estrogen receptor alpha signaling (AID 588513; active means well fitted curve in the direction sought with a large enough effect in the signal ratio, with a control signal flat, not every such curve was filed as active; the % refers to the signal ratio; further: on the % scale 0 is the no-effect control and ±100 the full control effect)
Procedure, shortened: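 Antagonist-mode qHTS in ER-alpha-UAS-bla HEK 293 cells: compound titration, 0.5nM estradiol for 18 h, CCF4 fluorescence, Hill-derived IC50.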

[17] = target: Estrogen receptor (Homo sapiens) (UniProt P03372); assay: qHTS assay for small molecule agonists of estrogen receptor alpha signaling (AID 588514; calls by dose curve;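 further: 0% = vehicle only and 100% = reference agonist; nearly all actives have a fitted effect of over 70% in size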)
Procedure, shortened: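 EC50 and efficacy came from Hill fits of beta-lactamase reporter signal (CCF4 dye, 2 h at room temperature) scaled between DMSO and 20 nM 17-beta-estradiol. Agonist mode: HEK293 ER-alpha-UAS-bla cells in charcoal/dextran-stripped serum medium, 18 h compound exposure at 37 C.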

[18] = target: Androgen receptor (Homo sapiens) (UniProt P10275); assay: qHTS assay for small molecule agonists of androgen receptor signaling (AID 588515; active means well fitted curve in the direction sought with a large enough effect in the signal ratio, with a control signal flat; the % refers to the signal ratio; further: on the % scale 0 is the no-effect control and ±100 the full control effect); details: AR-UAS-bla HEK293, beta-lactamase ratio, agonist 16 h; active compounds read high
Procedure, shortened: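 Stimulation of an AR-responsive β-lactamase reporter in GripTite HEK293 cells was measured after 16 h compound exposure at 37 °C, via CCF4 fluorescence after 2 h RT. EC50 from Hill fits, normalized to R1881 at 30 nM.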

[19] = Cell Viability - LYMP2-012 (AID 982);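 further: cellular ATP by luciferase luminescence where a drop means cytotoxicity; cells exposed to compound for one day before reading; 0% = DMSO only and full loss = 92 µM tetraoctylammonium bromide; nearly all actives have a fitted effect of over 55% in size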
[20] = Cell Viability - LYMP2-016 (AID 984)
Procedure, shortened: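 Concentration-dependent ATP depletion measured in LYMP2-016 lymphoblastoid cells, 24 h, 37 C; luciferase-based luminescent detection; Hill-equation AC50.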

Androgen receptor (Homo sapiens), sequence (P10275 whole entry, looked up): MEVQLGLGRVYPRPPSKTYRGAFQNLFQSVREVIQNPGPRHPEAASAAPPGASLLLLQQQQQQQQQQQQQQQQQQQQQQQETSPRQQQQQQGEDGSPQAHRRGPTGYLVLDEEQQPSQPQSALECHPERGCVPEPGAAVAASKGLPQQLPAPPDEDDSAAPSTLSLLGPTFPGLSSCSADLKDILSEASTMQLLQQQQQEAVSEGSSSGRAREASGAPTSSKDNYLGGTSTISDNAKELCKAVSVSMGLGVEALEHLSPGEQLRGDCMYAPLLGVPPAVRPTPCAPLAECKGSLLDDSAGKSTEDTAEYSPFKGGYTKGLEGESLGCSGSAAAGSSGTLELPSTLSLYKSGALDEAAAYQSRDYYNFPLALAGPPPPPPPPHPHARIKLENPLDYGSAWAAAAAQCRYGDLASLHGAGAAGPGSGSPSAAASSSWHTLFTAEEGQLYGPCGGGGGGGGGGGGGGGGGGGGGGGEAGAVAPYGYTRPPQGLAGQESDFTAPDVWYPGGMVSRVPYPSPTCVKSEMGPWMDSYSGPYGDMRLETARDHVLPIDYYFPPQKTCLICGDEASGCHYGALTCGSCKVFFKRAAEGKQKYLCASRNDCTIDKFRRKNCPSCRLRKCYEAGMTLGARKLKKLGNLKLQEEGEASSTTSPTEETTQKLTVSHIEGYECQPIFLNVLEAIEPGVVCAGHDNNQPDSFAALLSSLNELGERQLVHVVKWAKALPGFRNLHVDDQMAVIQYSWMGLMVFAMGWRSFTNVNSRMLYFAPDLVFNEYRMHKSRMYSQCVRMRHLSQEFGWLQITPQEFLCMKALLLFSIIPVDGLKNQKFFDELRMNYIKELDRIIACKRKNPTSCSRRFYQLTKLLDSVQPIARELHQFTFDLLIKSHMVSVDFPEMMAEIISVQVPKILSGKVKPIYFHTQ
Estrogen receptor (Homo sapiens), sequence (P03372 whole entry, looked up): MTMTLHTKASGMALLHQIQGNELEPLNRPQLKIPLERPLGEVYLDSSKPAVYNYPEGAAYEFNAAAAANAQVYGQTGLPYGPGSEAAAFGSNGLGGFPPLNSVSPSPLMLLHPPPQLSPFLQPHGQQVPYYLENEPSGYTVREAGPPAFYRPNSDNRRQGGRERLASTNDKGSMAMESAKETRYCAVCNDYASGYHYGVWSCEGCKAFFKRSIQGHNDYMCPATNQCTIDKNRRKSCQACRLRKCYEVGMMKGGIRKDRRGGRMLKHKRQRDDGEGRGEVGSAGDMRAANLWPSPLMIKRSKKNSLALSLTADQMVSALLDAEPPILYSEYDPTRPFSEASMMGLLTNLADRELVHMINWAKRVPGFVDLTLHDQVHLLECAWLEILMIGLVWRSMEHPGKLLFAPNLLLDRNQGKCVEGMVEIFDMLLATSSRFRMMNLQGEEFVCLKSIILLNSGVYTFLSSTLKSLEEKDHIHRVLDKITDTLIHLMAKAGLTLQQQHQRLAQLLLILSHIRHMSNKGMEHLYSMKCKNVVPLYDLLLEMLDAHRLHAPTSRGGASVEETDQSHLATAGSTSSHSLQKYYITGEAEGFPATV

C[C@@H]1CC2(OC3C[C@@]4(C)C5=CC[C@H]6C(C)(C)C(O[C@@H]7OC[C@@H](O)[C@H](O)[C@H]7O)CC[C@@]67C[C@@]57CC[C@]4(C)C31)OC(O)C1(C)OC21 (stereo not given in full)
inactive: Potency [1] | Potency [2] | Potency [3] | Potency [4] | Potency [5] | Potency [6] | Potency [7] | Potency [8] | Potency [9] | Potency [10] | Potency [11] | outcome [12] | Potency [13] | Potency [14] | outcome [15] | outcome [16] | Potency [17] | activation [18] -11%

CCCCCCCCC/C=C/CC1CC(=O)OC1=O (stereo not given)
inactive: Potency [1] | Potency [2] | Potency [3] | Potency [4] | Potency [5] | Potency [6] | Potency [19] | Potency [7] | Potency [20] | Potency [8] | Potency [9] | Potency [10] | Potency [11] | outcome [12] | Potency [13] | Potency [14] | outcome [15] | outcome [16] | Potency [17]

O=Cc1ccc(C(=O)O)cc1
inactive: Potency [1] | Potency [2] | Potency [3] | Potency [4] | Potency [5] | Potency [6] | Potency [19] | Potency [7] | Potency [20] | Potency [8] | Potency [9] | Potency [10] | Potency [11] | outcome [12] | Potency [13] | Potency [14] | outcome [15] | outcome [16] | Potency [17]

CC(=O)Nc1ccc(N)cc1
inactive: Potency [1] | Potency [2] | Potency [3] | Potency [4] | Potency [5] | Potency [6] | Potency [19] | Potency [7] | Potency [20] | Potency [8] | Potency [9] | Potency [10] | Potency [11] | outcome [12] | Potency [13] | Potency [14] | outcome [15] | outcome [16] | Potency [17] | activation [18] -10.4%

CCOc1cc(OCC)c(C(C)=O)cc1OCC
inactive: Potency [1] | Potency [2] | Potency [4] | Potency [5] | Potency [6] | Potency [19] | Potency [7] | Potency [20] | Potency [8] | Potency [9] | Potency [10] | Potency [11] | outcome [12] | Potency [13] | Potency [14] | outcome [15] | outcome [16] | Potency [17] | activation [18] -14.7%

Nc1ccc(Cl)cc1[N+](=O)[O-]
inactive: Potency [1] | Potency [2] | Potency [3] | Potency [4] | Potency [6] | Potency [19] | Potency [7] | Potency [20] | Potency [8] | Potency [9] | Potency [10] | Potency [11] | outcome [12] | Potency [13] | Potency [14] | outcome [15] | outcome [16] | Potency [17] | activation [18] 7.43%

O=C(O)CCSSCCC(=O)O
inactive: Potency [1] | Potency [2] | Potency [3] | Potency [4] | Potency [5] | Potency [6] | Potency [19] | Potency [7] | Potency [20] | Potency [8] | Potency [9] | Potency [10] | Potency [11] | outcome [12] | Potency [13] | Potency [14] | outcome [15] | outcome [16] | Potency [17] | activation [18] -2.34%

CC(C)c1ccccc1
inactive: Potency [1] | Potency [2] | Potency [3] | Potency [5] | Potency [6] | Potency [19] | Potency [7] | Potency [20] | Potency [9] | Potency [10] | Potency [11] | outcome [12] | Potency [13] | Potency [14] | outcome [15] | outcome [16] | Potency [17] | activation [18] -0.119%

Cc1cc(C)cc(N)c1
inactive: Potency [1] | Potency [2] | Potency [3] | Potency [4] | Potency [6] | Potency [19] | Potency [7] | Potency [20] | Potency [8] | Potency [9] | Potency [10] | Potency [11] | outcome [12] | Potency [13] | Potency [14] | outcome [15] | outcome [16] | Potency [17] | activation [18] 2.27%

Cc1cccc(C(=O)O)c1
inactive: Potency [1] | Potency [2] | Potency [3] | Potency [4] | Potency [5] | Potency [6] | Potency [19] | Potency [7] | Potency [20] | Potency [8] | Potency [9] | Potency [10] | Potency [11] | outcome [12] | Potency [13] | Potency [14] | outcome [15] | outcome [16] | Potency [17] | activation [18] -5.05%

NC(=O)CCCCC(N)=O
inactive: Potency [1] | Potency [2] | Potency [3] | Potency [4] | Potency [5] | Potency [6] | Potency [19] | Potency [7] | Potency [20] | Potency [8] | Potency [9] | Potency [10] | Potency [11] | outcome [12] | Potency [13] | Potency [14] | outcome [15] | outcome [16] | Potency [17]

CCCCCO
inactive: Potency [1] | Potency [2] | Potency [3] | Potency [4] | Potency [5] | Potency [6] | Potency [19] | Potency [7] | Potency [20] | Potency [8] | Potency [9] | Potency [10] | Potency [11] | outcome [12] | Potency [13] | Potency [14] | outcome [15] | outcome [16] | Potency [17]

CC(=O)c1nccs1
inactive: Potency [1] | Potency [2] | Potency [3] | Potency [4] | Potency [5] | Potency [6] | Potency [19] | Potency [7] | Potency [20] | Potency [8] | Potency [9] | Potency [10] | Potency [11] | outcome [12] | Potency [13] | Potency [14] | outcome [15] | outcome [16] | Potency [17]

OC(CCl)CCl
inactive: Potency [1] | Potency [2] | Potency [3] | Potency [4] | Potency [5] | Potency [6] | Potency [19] | Potency [7] | Potency [20] | Potency [8] | Potency [9] | Potency [10] | Potency [11] | outcome [12] | Potency [13] | Potency [14] | outcome [15] | outcome [16] | Potency [17]

O=C(O)c1cc(Cl)cc(Cl)c1
inactive: Potency [1] | Potency [2] | Potency [3] | Potency [4] | Potency [5] | Potency [6] | Potency [19] | Potency [7] | Potency [20] | Potency [8] | Potency [9] | Potency [10] | Potency [11] | outcome [12] | Potency [13] | Potency [14] | outcome [15] | outcome [16] | Potency [17]

C=C(C)C(=O)OCCCCCCCCCC
inactive: Potency [1] | Potency [2] | Potency [3] | Potency [4] | Potency [5] | Potency [6] | Potency [19] | Potency [7] | Potency [20] | Potency [8] | Potency [9] | Potency [10] | Potency [11] | outcome [12] | Potency [13] | Potency [14] | outcome [15] | outcome [16] | Potency [17]
